19 compounds from PubChem BioAssay (NCATS) can be followed below.

SMILES strings stand for the structures. “And” between values parts separate entries of the source, which are not always exact repeats. Identical values can stand only once. Inconclusive results are not listed. The source made the active and inactive calls. Calls follow the shape of the dose curve; as a rule, active = well fitted curve in the direction sought with a large enough effect; inconclusive = small, poorly fitted or top-dose-only effect, or another doubt; inactive = no such curve, though single readings can be large; an effect the other way counts as inactive or inconclusive. Residues, ends and D or L forms follow the SMILES beside them. *: point of attachment. Cbz = O=C(OCc1ccccc1)*

Assay [1] can be described thus: P-glycoprotein substrates identified in KB-8-5-11 adenocarcinoma cell line, qHTS therapeutic library screen (AID 1346987). Also: nearly all actives have a fitted effect of over 65% in size. The method, boiled down:
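Luminescence from CellTiter-Glo, read 5 min after addition, quantified survival of KB-8-5-11 (P-gp-overexpressing) cells exposed to compounds for 72 h. AC50 was derived from concentration-response curves.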

A short description of assay [2]: NS1 protein of Zika virus - qHTS assay to identify small molecule inhibitors in human HEK 293 cells (AID 1347053). Also: nearly all actives have a fitted effect of over 55% in size. The method, boiled down: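 Compound-treated (1 h pre-infection) HEK 293 cells infected with ZIKV MR766, MOI = 0.5; after 24 h at 37 C, NS1 read by TR-FRET; data normalized to uninfected and infected controls.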
On the technique in general: qHTS replaces the single test concentration by a dilution series.

Assay [3] in a line: qHTS of pediatric cancer cell lines to identify multiple opportunities for drug repurposing: Primary screen for TC32 cells (AID 1347089). Also: nearly all actives have a fitted effect of over 60% in size. The method, boiled down:
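qHTS, TC32, 48 h drug treatment, CellTiter-Glo luminescence as a proxy for metabolically active cells; primary top concentration 46 µM (MIPE 11-pt, NPC 8-pt); confirmatory 11-pt.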

A short description of assay [4]: qHTS of pediatric cancer cell lines to identify multiple opportunities for drug repurposing: Primary screen for DAOY cells (AID 1347090). Also: nearly all actives have a fitted effect of over 55% in size. The method, boiled down:
(§1)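 Viability measured as metabolically active cells via CellTiter-Glo luminescence following 48 hours of compound exposure, 11-point dilutions in confirmatory testing. 500-1,000 cells/well plated 5 hours before dosing; controls were DMSO and 2.3 µM bortezomib.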

Assay [5] is described as follows: qHTS of pediatric cancer cell lines to identify multiple opportunities for drug repurposing: Primary screen for SJ-GBM2 cells (AID 1347091). The method, boiled down: as §1
Potency is read from the fitted curve at half-maximal effect.

Take `C[C@H](CCC(=O)O)[C@H]1CC[C@H]2[C@@H]3[C@H](O)C[C@@H]4C[C@H](O)CC[C@]4(C)[C@@H]3CC[C@]12C`: the Potency entry in assay [1], in assay [2], in assay [3], in assay [4] and in assay [5] was “inactive” in each case.
Turning to `CC[C@H]1OC(=O)[C@H](C)[C@@H](O[C@H]2C[C@@](C)(OC)[C@@H](O)[C@H](C)O2)[C@H](C)[C@@H](O[C@@H]2O[C@@H](C)C[C@H](N(C)C)[C@@H]2O)[C@](C)(O)C[C@@H](C)C(=O)[C@H](C)[C@@H](O)[C@]1(C)O`, the Potency result in assay [1], in assay [2], in assay [3], in assay [4] and in assay [5] was “inactive” each time.
For `CC(C)C[C@H](NC(=O)[C@@H](NC(=O)c1cccc(-c2ccccc2)n1)[C@@H](C)O)B(O)O`, the Potency is 833 nM (active) and 820 nM (active) in assay [1]; 0.132 µM (active) in assay [2]; 0.466 µM (active) in assay [3]; 0.059 µM (active) in assay [4]; 0.0418 µM (active) in assay [5].
Consider `Cn1cnc2c(F)c(Nc3ccc(Br)cc3F)c(C(=O)NOCCO)cc21`, for which the Potency result in assay [1], in assay [2], in assay [3], in assay [4] and in assay [5] was “inactive” in each case.
Consider `C[C@H]1COc2c(N3CCN(C)CC3)c(F)cc3c(=O)c(C(=O)O)cn1c23`, for which the Potency result in assay [1], in assay [2], in assay [3], in assay [4] and in assay [5] was “inactive” throughout.
`C[C@H]1C[C@H]2[C@@H]3CCC4=CC(=O)C=C[C@]4(C)[C@@H]3C(=O)C[C@]2(C)[C@@]1(O)C(=O)CO`: the Potency result in assay [1], in assay [2], in assay [3], in assay [4] and in assay [5] was “inactive” throughout.
Turning to `C[C@]12CC[C@@H]3c4ccc(O)cc4CC[C@H]3[C@H]1CC[C@H]2O`, the results for the Potency in assay [1], in assay [4] and in assay [5] were 7.43 µM (active), 18.7 µM (active) and 16.6 µM (active), respectively. For the same compound, the Potency entry in assay [2] and in assay [3] was “inactive” in each case.
In the case of `N#CNC(=NCCCCCCOc1ccc(Cl)cc1)Nc1ccncc1`, the Potency in assay [1] was 0.0042 µM (active); in assay [3], 0.0033 µM (active); in assay [4] it was 14.8 µM (active); in assay [5] it was 0.001 µM (active). Further, the Potency result in assay [2] is “inactive”.
For the compound `C=C1C(=CC=C2CCC[C@]3(C)[C@@H]([C@H](C)CCCC(C)(C)O)CC[C@@H]23)C[C@@H](O)C[C@@H]1O`, the Potency entry in assay [1] and in assay [2] was “inactive” each time. The Potency in assay [3] was 16.5 µM (active); in assay [4] it was 4.69 µM (active); in assay [5] it was 13.2 µM (active).
As for `O=C(NC1CC1)c1cccc(-c2ccc3c(NC(=O)C4CC4)n[nH]c3c2)c1`, the Potency entry in assay [1] and in assay [2] was “inactive” in each case. Also, the Potency in assay [3] was 9.3 µM (active); in assay [4], 1.18 µM (active); in assay [5], 13.2 µM (active).
Turning to `Nc1ccn(C2CO[C@H](CO)O2)c(=O)n1` (stereo not given in full), the Potency result in assay [1], in assay [2], in assay [3], in assay [4] and in assay [5] was “inactive” each time.
In the case of `CCN(C(=O)c1c(O)c2c(Cl)cccc2n(C)c1=O)c1ccccc1`, the Potency entry in assay [1], in assay [2], in assay [3], in assay [4] and in assay [5] was “inactive” in each case.
For the compound `CC(=O)OC[C@@H]1O[C@@H](n2ccc(=O)[nH]c2=O)[C@H](OC(C)=O)[C@H]1OC(C)=O`, the Potency entry in assay [1], in assay [2], in assay [3], in assay [4] and in assay [5] was “inactive” each time.
Turning to `O=C1NCCc2[nH]c(-c3ccncc3)cc21`, the Potency in assay [1] is 7.43 µM (active); in assay [2] it was 9.35 µM (active); in assay [3], 11.7 µM (active); in assay [4], 4.69 µM (active); in assay [5] it was 2.35 µM (active).
In the same order, the values of `CC(C)(O)[C@H]1CC[C@@](C)([C@H]2[C@@H](O)C[C@@]3(C)[C@@H]4C[C@H](O[C@@H]5O[C@H](CO)[C@@H](O)[C@H](O)[C@@H]5O)[C@H]5C(C)(C)[C@@H](O[C@@H]6OC[C@@H](O)[C@H](O)[C@@H]6O)CC[C@@]56C[C@@]46CC[C@]23C)O1` are “inactive”, “inactive”, “inactive”, “inactive” and “inactive”.
In the same order, the values of `CCCc1nc(C(C)(C)O)c(C(=O)O)n1Cc1ccc(-c2ccccc2-c2nn[nH]n2)cc1` are “inactive”, “inactive”, “inactive”, “inactive” and “inactive”.
`CCOC(=O)C=C[C@H](C[C@@H]1CCNC1=O)NC(=O)[C@@H](CC(=O)[C@@H](NC(=O)c1cc(C)on1)C(C)C)Cc1ccc(F)cc1`: the Potency entry in assay [1], in assay [2], in assay [3], in assay [4] and in assay [5] was “inactive” throughout.
With `CC(C)C[C@@H](C=O)NC(=O)[C@H](CC(C)C)NC(=O)[C@H](CC(C)C)NC(=O)OCc1ccccc1` (Cbz-Leu-Leu-Leu-aldehyde), the Potency in assay [1] is 5.26 µM (active); in assay [2] it was 1.66 µM (active); in assay [3], 2.34 µM (active); in assay [4], 0.743 µM (active); in assay [5] it was 0.105 µM (active).
For `CC[C@H]1OC(=O)[C@H](C)[C@@H](O[C@H]2C[C@@](C)(OC)[C@@H](O)[C@H](C)O2)[C@H](C)[C@@H](O[C@@H]2O[C@H](C)C[C@H](N(C)C)[C@@H]2O)[C@](C)(OC)C[C@@H](C)C(=O)[C@H](C)[C@@H](O)[C@]1(C)O`, the Potency result in assay [1], in assay [2], in assay [3], in assay [4] and in assay [5] was “inactive” in each case.
